Assay outcomes from PubChem BioAssay.
Sampled rows, rich in hits. Any-hit rate of the full collection: about 19%.
IL1B secr inh: inflammasome signaling inhibition, IL-1 beta readout. THP-1 LPS/ATP IL-1B secretion, AlphaLISA, 16 h; stronger effect = lower value. AID 743279. activity change, % at 57.5 µM. hit rate 4.7% among 360,000; in the data active = activity change below about -50%; inconclusive = mostly about -30% to -49%
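Secreted IL-1B measured by AlphaLISA bead assay after 16 h compound exposure of THP-1 cells; compounds (final up to 57.5 uM) added 1 h before LPS (250 ng/mL) and ATP (1.25 mM) stimulation; lower signal means less secretion.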
DT40 TDP1 no CPT: qHTS for Inhibitors of human tyrosyl-DNA phosphodiesterase 1 (TDP1): qHTS in cells in absence of CPT. AID 686978, 2013. DT40 Tdp1-/- hTDP1 cells, no CPT, ATP luminescence, 48 h. hit rate 15% among 420,000. Potency, µM (top dose mostly 46.2 µM), for inactives: at the top dose activity change, negative = growth inhibition, hits mostly inhibitors; note: potency is the fitted concentration of half-maximal effect; nearly all actives have a fitted effect of over 55% in size
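A cellular qHTS used chicken DT40 cells lacking endogenous Tdp1 but carrying stably transfected human TDP1. Compounds were applied without camptothecin, and cell growth kinetics were judged by ATP-dependent luminescence after ≥48 hr.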
HT1080 IDH1KD tx: toxicity to HT-1080 IDH1 knockdown cells (counter line); HT-1080 IDH1 knockdown viability, ATP luminescence, 48 h; Potency, µM (highest dose often 46.1 µM), inactives show at the highest dose activity, negative = toxicity, actives largely listed as cytotoxic; hit rate 2% among 360,000; AID 686971;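 note: potency is the fitted concentration of half-maximal effect; 0% = DMSO wells and -100% = cell-free medium wells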
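Luminescent ATP read-out (CellTiter-Glo, 10 min at room temperature) after 48 h compound exposure at 37 °C gave viability of IDH1-knockdown HT-1080 cells. Activity was normalised to DMSO and cell-free wells, then fitted as concentration-response curves.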
HT1080-NT tox: kills 2HG-producing HT-1080-NT fibrosarcoma cells. HT-1080-NT fibrosarcoma viability, CellTiter-Glo ATP luminescence, 48 h. hit rate 1.6% among 360,000. Potency, µM (series often up to 46.1 µM), without a hit: at the highest dose activity, negative = less viability, most hits filed as cytotoxic;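 note: NT is the 2HG producing partner of a matched IDH1 knockdown line; potency is the fitted concentration of half-maximal effect; 0% = DMSO-treated cells and -100% = media-only wells without cells; nearly all actives have a fitted effect of over 55% in size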
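Read-out is CellTiter-Glo luminescence after 10 minutes at room temperature, following 48 hours' compound treatment of HT-1080-NT cells (750 cells/well, RPMI, 5% FBS, 37 degrees C).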
DT40 TDP1 CPT: growth inhibition of DT40 Tdp1-/-;hTDP1 cells with camptothecin (screen for TDP1 inhibitors). Potency, µM (series often up to 46.2 µM), without a hit: at the top dose activity change, negative = growth inhibition, actives largely listed as inhibitors. chicken DT40 Tdp1-/-;hTDP1 cells + 20 nM CPT, ATP luminescence, 48 h. hit rate 12% among 420,000; note: potency is the fitted concentration of half-maximal effect; nearly all actives have a fitted effect of over 55% in size
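Cell growth measured by CellTiter-Glo luminescence after a minimum 48 h, 37 C compound exposure with 20 nM CPT in Tdp1-knockout DT40 cells stably expressing hTDP1, seeded 400/well; qHTS titration format.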
Numbers without * were called inactive; ? = inconclusive; . = not tested or not shown; [ ] = remark or other dose. Unless noted, calls come from the whole dose curve; as a rule, active = well fitted curve in the direction sought with a large enough effect; inconclusive = small, poorly fitted or top-dose-only effect, or another doubt; inactive = no such curve, though single readings can be large; an effect the other way counts as inactive or inconclusive. Unless noted, % is set by controls: 0 for no effect and ±100 for the full control effect.

SMILES | IL1B secr inh | DT40 TDP1 no CPT | HT1080 IDH1KD tx | HT1080-NT tox | DT40 TDP1 CPT
CCCCOc1ccc(/C=C/C2=CC(C)(C)NC(=S)N2)cc1OCC | ? | 13µM* | ? | -26% | ?
COC(=O)c1cc(OC)c(OC)cc1NC(=O)CCc1ccc(C)o1 | 1 | ? | 14% | 13% | ?
O=C(CCSCc1ccccc1Cl)NC1CCCCC1 | 6 | -5% | 14% | 16% | 9%
Cc1cccc(C)c1NC(=O)CNC(=O)CCC(=O)c1cccs1 | 10 | 12% | 9% | -2% | 9%
COc1ccc(CNC(=O)Cn2ccc3cc(S(=O)(=O)N4CCCCC4)ccc32)c(OC)c1 | . | -81% | . | . | 23µM*
CSCCC1NC2(C(=O)Nc3c(C)cc(Cl)cc32)[C@@H]2C(=O)N(C3CCCC3)C(=O)[C@H]12 (stereo not given in full) | -9 | 21µM* | -9% | -1% | ?
Cc1cc(NC(=O)Cc2ccsc2)ccc1Br | -23 | -11% | 11% | 5% | -13%
CCc1ccc(NC(=O)C(=O)NCC(c2ccc3c(c2)OCO3)N2CCN(C)CC2)cc1 (stereo not given) | . | 16µM* | . | . | ?
CCCCOCCCNC(=O)C[C@@H]1C[C@@]2(C(=O)OCC)CCCC=C2N(CCc2ccc(OC)c(OC)c2)C1=O | -7 | ? | -8% | 0% | 21µM*
COc1ccccc1NC(=O)N1CCCC1C(=O)NCc1ccccc1Cl (stereo not given) | 16 | -1% | 2% | 0% | 5%
Cc1ccc(-c2cc3cccc[n+]3cc2-c2ccc(C)cc2)cc1 | -88* | 1.2µM* | ? | ? | 0.65µM*
C=CCn1c(COc2ccccc2)nnc1SC(C)C(=O)N/N=C/c1cc(Cl)ccc1O (stereo not given) | 105 | 21µM* | ? | ? | ?
CC1(C(=O)N2CCCCC2)CCN1C(=O)Cc1ccc(-c2ccccc2)cc1 (stereo not given) | 1 | ? | -3% | -7% | 15µM*
Oc1ccccc1CN(Cc1ccco1)CC(O)COCc1ccc(Cl)cc1 (stereo not given) | -99* | 18µM* | ? | ? | 15µM*
CCOC(=O)c1[nH]c(C)c(C(=O)Nc2cc(Cl)ccc2C)c1C | 49 | 0.16µM* | 0.089µM* | 0.32µM* | 0.15µM*
CCOC(=O)c1nnn(-c2nc(N3CCCC3)nc(N3CCCC3)n2)c1-c1ccccc1 | 17 | ? | 4% | 1% | 18µM*
Cc1cc2c(NCC(C)O)ncnc2s1 (stereo not given) | 18 | -23% | 1% | 30% | -23%
COCCCNC(=O)c1ccccc1N(Cc1ccccc1)S(=O)(=O)c1ccc(OC)cc1 | 53 | 21µM* | -3% | ? | ?
O=C(NCc1cccc(Br)c1)C1CC(c2ccccc2C(F)(F)F)=NO1 (stereo not given) | -5 | 18µM* | ? | ? | ?
COc1ccc(C(=O)N/N=C/c2ccc(OC)c(CN3CCCc4ccccc43)c2)cc1 | ? | ? | -2% | -13% | -24%
O=[N+]([O-])c1cc([N+](=O)[O-])c2n[nH]c(-c3ccccc3)c2c1 | -2 | 1% | 20% | 2% | 20%
C[C@@H]1CN([C@@H](C)CO)S(=O)(=O)c2ccc(Br)cc2O[C@@H]1CN(C)C(=O)C1CC1 | -11 | ? | -2% | 2% | -3%
c1ccc([C@H]2CN3C(=N2)Sc2ccccc23)cc1 | -1 | ? | -3% | -13% | 18µM*
Cn1c(Cc2ccc(Cl)cc2)nnc1SCC(=O)NC1CC1 | 23 | 1% | 4% | 0% | 2%
O=C(Cn1c(-c2cccs2)cc2cc(F)ccc21)NCCCN1CCN(c2ccccc2F)CC1 | . | 21µM* | . | . | 21µM*
SMILES | IL1B secr inh | DT40 TDP1 no CPT | HT1080 IDH1KD tx | HT1080-NT tox | DT40 TDP1 CPT
CCn1c(=O)n(CC)c2cc(N3CCCC3)c(NC(=O)c3ccccc3OC)cc21 | -53* | 5.8µM* | ? | ? | 6.5µM*
COc1ccccc1C(CNC(=O)c1ccc(-c2ccccc2Cl)o1)N1CCCC1 (stereo not given) | -57* | 18µM* | 21µM* | ? | 23µM*
CCOC(=O)c1cnc2ccc(C(=O)OC)cc2c1Nc1ccccc1CC | . | 12µM* | . | . | 16µM*
CCCS(=O)(=O)NCCc1cc2c(C)ccc(C)c2[nH]c1=O | -12 | -9% | -1% | 4% | 4%
Cc1nc(N2CCN(C(=O)c3ccc(Cl)cc3)CC2)c(C#N)c2c1COC(C)(C)C2 | -15 | ? | -16% | -9% | 29µM*
Cc1cccc(OCC(=O)Nc2c(C(=O)N3CCN(c4ccccc4F)CC3)oc3ccccc23)c1 | . | 18µM* | . | . | ?
C[C@@H]1CC=C[C@H]2[C@H]1C(=O)N(Cc1ccccc1)[C@H]2c1ccc(-c2ccc(N(C)C)cc2)cc1F | 0 | 12µM* | ? | ? | 21µM*
Nc1ccc(S(=O)(=O)c2ccccc2)nc1 | -28 | -3% | 0% | -4% | 6%
CN(C)C(CNC(=O)C1CC(=O)N(Cc2ccccc2)C1)c1ccccc1 (stereo not given) | 6 | -16% | -12% | -12% | -4%
COc1ccc(S(=O)(=O)N(C)C[C@H]2Oc3ncc(Br)cc3C(=O)N([C@@H](C)CO)C[C@@H]2C)cc1 | 29 | 12µM* | 11% | -13% | ?
COc1ccc(NC(=S)Nc2cccc(C(F)(F)F)c2)c(C)c1 | -10 | -13% | 2% | 12% | -28%
COc1ccc(CCNS(=O)(=O)c2cnc(Cl)c(Br)c2)cc1OC | 0 | -11% | -4% | 30% | -12%
CCOc1ncccc1C(=O)N1CCN(S(=O)(=O)c2cccs2)CC1 | -7 | -14% | 2% | 4% | -7%
COc1ccccc1N(CC(=O)NC1CCCC1)C(=O)CNC(=O)c1cccs1 | 3 | -12% | 1% | -4% | -19%
Cc1cc(C(F)(F)F)nc2c(Cl)c(C(C)(C)C)nn12 | 35 | 4% | 6% | ? | 20%
Cc1ccc(Cn2nnc3c(=O)n(CC(=O)NCc4ccc5c(c4)OCO5)cnc32)cc1 | -4 | ? | 11%[9.24 µM] | ? | ?
